Results on 17 compounds are retold here after PubChem BioAssay.

Activity calls are given as the source filed them.

For assay [1], the system named is PRMT1 (protein arginine N-methyltransferase 1). Briefly: PRMT1 binders on small-molecule microarrays, primary screen, biochemical, small-molecule microarray, 635 nm fluorescence (AID 1088).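 Also: binding of Prmt1 protein to compounds spotted on small-molecule microarray slides.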 The settings on record: small-molecule microarray binding, higher = more signal.
Assay [2] is described as follows: yeast growth modulation, basal conditions, primary screen, YJM789 clinical isolate, OD600, 24 h (AID 1089).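 Also: growth of clinical yeast isolate S. cerevisiae YJM 789 seeded 1000 cells per well; test concentration not given here.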 The settings on record: S. cerevisiae YJM789 growth, higher = more signal, called active from +8 up or from −8 down.
Assay [3] in a line: fission yeast growth modulation, primary screen, strain 972, OD600, 24 h, no modulator (AID 1090).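 Also: basal condition with compound alone and no growth modifier present; test concentration not given here.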 The settings on record: S. pombe 972 growth, higher = more signal, called active from +8 up or from −8 down.
The nature of assay [4]: S. cerevisiae growth modulation with rapamycin, primary screen, strain BY4716, OD600, 96 h (AID 1091). Also: test concentration not given here. As to conditions: higher = more signal, called active from +8 up or from −8 down.
The target of assay [5] is Torsin-1A-interacting protein 2 (Homo sapiens) (UniProt Q8NFQ8). The experiment in a line: LULL1 binders on small-molecule microarray, primary screen, cell lysate, human LULL1 lysate, 635/667 nm fluorescence (AID 1092).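 Also: probe is lysate of COS7 cells overexpressing human LULL1; score merges per-feature 667 nm fluorescence with signal-to-noise.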 As to conditions: hLULL1 lysate binding, 635 nm fluorescence, higher = more signal.
Sequence of Torsin-1A-interacting protein 2 (Homo sapiens) (Q8NFQ8 whole entry, looked up): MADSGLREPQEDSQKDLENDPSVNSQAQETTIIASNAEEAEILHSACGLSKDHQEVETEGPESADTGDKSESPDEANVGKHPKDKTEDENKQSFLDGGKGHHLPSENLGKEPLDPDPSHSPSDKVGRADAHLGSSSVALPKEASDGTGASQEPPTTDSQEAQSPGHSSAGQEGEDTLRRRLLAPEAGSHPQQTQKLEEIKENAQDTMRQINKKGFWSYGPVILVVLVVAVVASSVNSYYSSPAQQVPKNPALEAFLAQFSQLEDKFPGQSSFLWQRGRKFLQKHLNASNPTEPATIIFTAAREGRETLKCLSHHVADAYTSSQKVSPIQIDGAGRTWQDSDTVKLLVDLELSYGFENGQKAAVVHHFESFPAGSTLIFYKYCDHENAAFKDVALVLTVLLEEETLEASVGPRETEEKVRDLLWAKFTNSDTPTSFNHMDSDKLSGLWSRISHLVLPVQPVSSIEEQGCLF
Assay [6] is described as follows: E. coli growth modulation, two-sided OD650, primary screen, E. coli filamentation project, strain DRC41, 24 h (AID 1093).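 Also: MC1000 strain lacking acrAB efflux and sulA so SOS filamentation is blocked; test concentration not given here.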 As to conditions: OD650, 24 h, higher = more signal, called active from +8 up or from −8 down.
Assay [7] is described as follows: small-molecule microarray binders of probe aLefty2, primary screen, biochemical, biotinylated probe, 635/667 nm fluorescence (AID 1094).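 Also: score merges spot fluorescence near 667 nm with spot signal-to-noise ratio.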 The settings on record: higher = more signal.
For assay [8], the system named is Noggin (protein binding on small-molecule microarray). The experiment in a line: Noggin binders on small-molecule microarray, primary screen, biochemical, 635/667 nm fluorescence (AID 1095).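 Also: score merges 667 nm feature fluorescence with signal to noise over triplicate slides.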 As to conditions: 635 nm fluorescence, higher = more signal.
Assay [9] has as its target Neurogenic locus notch homolog protein 3 (Homo sapiens) (UniProt Q9UM47). The experiment in a line: NOTCH3 binders on small-molecule microarray, primary screen, biochemical, 635/667 nm fluorescence (AID 1096). As to conditions: NOTCH3 binding, 635 nm fluorescence, higher = more signal.
A short description of assay [10]: small-molecule microarray binders of probe aEGFR, primary screen, biochemical, biotinylated probe, 635/667 nm fluorescence (AID 1097).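 Also: probe is a biotinylated anti-EGFR antibody binding compounds printed on slides; score combines fluorescence near 667 nm and signal to noise of each spot.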 As to conditions: higher = more signal.

Sequence of Neurogenic locus notch homolog protein 3 (Homo sapiens) (Q9UM47 whole entry, looked up): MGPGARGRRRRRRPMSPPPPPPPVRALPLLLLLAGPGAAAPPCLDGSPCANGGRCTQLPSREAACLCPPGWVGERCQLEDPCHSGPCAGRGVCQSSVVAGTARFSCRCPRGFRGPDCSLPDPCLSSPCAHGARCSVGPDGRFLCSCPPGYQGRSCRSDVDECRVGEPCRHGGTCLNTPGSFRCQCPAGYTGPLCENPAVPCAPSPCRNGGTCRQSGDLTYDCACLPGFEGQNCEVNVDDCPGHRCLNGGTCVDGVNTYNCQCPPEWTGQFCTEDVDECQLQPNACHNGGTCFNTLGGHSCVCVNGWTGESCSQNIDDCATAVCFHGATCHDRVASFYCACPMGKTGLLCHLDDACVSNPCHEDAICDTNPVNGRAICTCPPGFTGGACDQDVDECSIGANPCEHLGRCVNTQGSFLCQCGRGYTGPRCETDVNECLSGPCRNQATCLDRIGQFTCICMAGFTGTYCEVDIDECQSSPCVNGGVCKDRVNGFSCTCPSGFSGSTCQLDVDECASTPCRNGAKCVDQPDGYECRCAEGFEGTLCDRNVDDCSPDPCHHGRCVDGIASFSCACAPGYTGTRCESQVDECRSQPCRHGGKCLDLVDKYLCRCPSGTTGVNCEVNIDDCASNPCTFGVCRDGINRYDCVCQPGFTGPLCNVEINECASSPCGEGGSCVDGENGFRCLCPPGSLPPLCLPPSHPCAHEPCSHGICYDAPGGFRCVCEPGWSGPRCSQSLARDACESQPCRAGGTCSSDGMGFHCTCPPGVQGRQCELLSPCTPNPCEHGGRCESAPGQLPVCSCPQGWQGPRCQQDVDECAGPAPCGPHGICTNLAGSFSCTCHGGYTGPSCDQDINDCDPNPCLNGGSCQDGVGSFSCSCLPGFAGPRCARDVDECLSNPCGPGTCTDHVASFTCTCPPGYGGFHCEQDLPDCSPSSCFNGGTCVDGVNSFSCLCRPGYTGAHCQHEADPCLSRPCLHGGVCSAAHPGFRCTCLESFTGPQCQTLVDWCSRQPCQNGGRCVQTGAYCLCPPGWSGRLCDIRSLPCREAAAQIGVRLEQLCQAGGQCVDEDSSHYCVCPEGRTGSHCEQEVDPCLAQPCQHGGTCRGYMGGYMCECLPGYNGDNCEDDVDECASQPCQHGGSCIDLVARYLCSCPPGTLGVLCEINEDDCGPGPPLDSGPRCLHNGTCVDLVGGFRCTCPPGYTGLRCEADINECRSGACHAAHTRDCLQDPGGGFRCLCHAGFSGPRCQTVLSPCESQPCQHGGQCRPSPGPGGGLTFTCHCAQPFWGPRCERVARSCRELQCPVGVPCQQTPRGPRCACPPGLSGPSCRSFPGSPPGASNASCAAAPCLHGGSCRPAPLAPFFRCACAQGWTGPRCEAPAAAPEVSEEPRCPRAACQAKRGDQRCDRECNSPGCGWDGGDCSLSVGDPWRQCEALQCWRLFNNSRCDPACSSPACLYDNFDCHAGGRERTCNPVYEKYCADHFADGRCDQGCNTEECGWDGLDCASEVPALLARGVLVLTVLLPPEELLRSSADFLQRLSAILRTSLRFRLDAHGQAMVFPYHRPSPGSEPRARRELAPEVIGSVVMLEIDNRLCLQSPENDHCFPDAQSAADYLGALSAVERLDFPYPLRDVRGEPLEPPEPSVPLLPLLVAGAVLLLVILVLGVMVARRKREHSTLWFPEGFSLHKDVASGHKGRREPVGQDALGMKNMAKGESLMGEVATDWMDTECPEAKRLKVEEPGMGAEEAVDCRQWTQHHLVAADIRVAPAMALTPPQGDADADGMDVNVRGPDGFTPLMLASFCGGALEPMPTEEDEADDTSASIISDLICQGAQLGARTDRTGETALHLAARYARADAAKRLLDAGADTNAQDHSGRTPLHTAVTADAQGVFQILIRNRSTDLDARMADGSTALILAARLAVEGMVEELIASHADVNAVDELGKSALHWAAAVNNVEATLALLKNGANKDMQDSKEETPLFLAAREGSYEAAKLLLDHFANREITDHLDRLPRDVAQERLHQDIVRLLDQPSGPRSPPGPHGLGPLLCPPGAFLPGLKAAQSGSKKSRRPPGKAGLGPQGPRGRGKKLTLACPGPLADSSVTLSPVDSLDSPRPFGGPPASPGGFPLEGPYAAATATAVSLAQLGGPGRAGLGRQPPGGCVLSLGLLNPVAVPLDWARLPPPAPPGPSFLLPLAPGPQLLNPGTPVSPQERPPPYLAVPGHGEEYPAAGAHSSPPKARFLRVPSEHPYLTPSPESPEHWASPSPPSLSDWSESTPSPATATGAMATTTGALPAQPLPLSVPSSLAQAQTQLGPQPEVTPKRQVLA

With `C=C[C@@H](OC)[C@H](OC(=O)Nc1ccc(OC)cc1)c1ccc(OC)c(O)c1`, the composite z-score in assay [1] is -0.391; in [5] it was 1.04; in assay [7], -0.124; in assay [8], -0.527; in [9] it was -0.449; in [10], -0.25. Further, the z-score is 0.239 (inactive) in assay [2], -0.375 (inactive) in assay [3], -0.901 (inactive) in assay [4] and 0.234 (inactive) in assay [6].

As to `C=CCC(OC(C)=O)[C@@H]1[C@@H](N(Cc2ccc(-c3ccccc3)cc2)C(=O)Cc2ccc(F)cc2)c2cc(OCCCO)ccc2N1C(=O)Cc1ccc2ccccc2c1` (stereo not given in full), the composite z-score in assay [1] was -0.848; in [5] it was 2.46; in assay [7], 0.385; in assay [8] it was 0.115; in assay [9] it was 0.151; in [10], -0.0828. Further, the z-score in assay [2] was -0.106 (inactive); in [3], 0.412 (inactive); in assay [4], 0.0926 (inactive); in assay [6], 0.708 (inactive).

With `NC(=O)[C@H]1[C@@H]2C(=O)O[C@@H](c3ccccc3)[C@@H](c3ccccc3)N2[C@@H](c2ccc(O)cc2)[C@]12C(=O)Nc1ccc(C#CC3=CCCCC3)cc12`, the composite z-score in [1] was 1.45; in assay [5], 2.83; in assay [7], -0.185; in [8] it was 0.186; in [9], 0.169; in assay [10], -0.186. Further, the z-score was 1.42 (inactive) in assay [2], 0.481 (inactive) in [3], 2.1 (inactive) in assay [4] and -1.32 (inactive) in [6].

For the compound `C=C(/C(=C/C[C@H](OC(=O)c1ccncc1)c1cccc(OCCO)c1)c1cnc2ccccc2c1)C(C)C`, the composite z-score in assay [1] was 1.54; in assay [5] it was 1.21; in assay [7] it was -0.115; in [8], 1.85; in [9], 1.07; in [10], -0.0578. The z-score in [2] was -25.3 (active); in assay [3], -20.3 (active); in assay [4], -4.3 (inactive); in assay [6] it was -0.315 (inactive).

As to `CC(C)CCC[C@@H](C)[C@H]1CC[C@@]2(C)C3=C(CC[C@]12C)[C@@]1(C)CC[C@H](OC(=O)c2ccccc2)C(C)(C)C1CC3` (stereo not given in full), the composite z-score in assay [1] is -0.0528; in assay [5], -0.11; in [7], -0.193; in assay [8], 0.559; in [9], 0.316; in [10], -0.0828. Moreover, the z-score in assay [2] is -1.9 (inactive); in assay [3] it was -0.547 (inactive); in [4] it was -0.568 (inactive); in [6], 1.59 (inactive).

On to `COC(=O)C(CC#Cc1ccc2c(c1)[C@]1(C(=O)N2)[C@H](C(=O)Nc2nc3ccccc3s2)[C@H]2C(=O)O[C@H](c3ccccc3)[C@H](c3ccccc3)N2[C@@H]1c1ccc(OCCO)cc1)C(=O)OC`, for which the composite z-score was found to be 1.55 in assay [1]; 3.18 in [5]; 0.0973 in [7]; 1.59 in [8]; 1.08 in assay [9]; 0.0766 in assay [10]. The z-score in assay [2] was -0.442 (inactive); in assay [3], -0.144 (inactive); in [4], 1.37 (inactive); in assay [6], 2.96 (inactive).

For the compound `Cc1c(NC(=O)/C(C#N)=C/c2ccccc2Cl)c(=O)n(-c2ccccc2)n1C`, the composite z-score in assay [1] was 0.315; in [5], 3.03; in [7] it was -0.158; in [8], 0.0603; in [9], 0.259; in [10], 0.0092. Moreover, the z-score is -1.06 (inactive) in assay [2], -1.76 (inactive) in [3], -0.4 (inactive) in assay [4] and 0.245 (inactive) in [6].

As for `CO[C@H]1O[C@H](CO)[C@@H](OC(=O)CCc2ccccc2)[C@H](OC(=O)c2cc3ccccc3[nH]2)[C@H]1OC(=O)c1cc2ccccc2[nH]1`, the composite z-score in assay [1] is 1.38; in assay [5], 2.74; in [7], -0.0468; in assay [8], 0.565; in assay [9], 1.07; in [10], -0.0662. The z-score in assay [2] is -0.583 (inactive); in assay [3], -0.0932 (inactive); in [4], 20 (active); in [6] it was 1.5 (inactive).

Turning to `CN(C)CCCNC(=O)[C@@H]1c2ccccc2C(=O)N(C2CCCCC2)[C@H]1c1ccc(CO)cc1`, the composite z-score in assay [1] is 1.55; in assay [5], 3.08; in [7], -0.118; in [8], 0.98; in assay [9] it was 1.03; in assay [10], 0.251. In addition, the z-score in [2] is 0.154 (inactive); in [3] it was -1.13 (inactive); in assay [4], -1.02 (inactive); in assay [6], 0.37 (inactive).

Turning to `COC(=O)[C@@]1(Cc2ccccc2CN=[N+]=[N-])N=C(c2ccc(OCCCO)cc2)O[C@H]1c1ccccc1CN=[N+]=[N-]`, the composite z-score in [1] was 0.812; in assay [5] it was 1.3; in [7] it was -0.0458; in [8], -0.56; in [9] it was -0.498; in assay [10], -0.21. The z-score in assay [2] was 0.84 (inactive); in assay [3] it was 1.96 (inactive); in assay [4] it was 35.5 (active); in assay [6], 0.478 (inactive).

In the case of `O=C(O)[C@@H]1C[C@@H]2C(=O)N3CCC[C@H]3C(=O)N2[C@@H]1c1cccc(OCCO)c1`, the composite z-score in [1] was found to be 1.53; in [5] it was 4.25; in assay [7], 1.49; in assay [8] it was 1.95; in assay [9] it was 1.07; in [10], 1.27. Besides, the z-score was -0.386 (inactive) in assay [2], -1.98 (inactive) in assay [3], -0.533 (inactive) in assay [4] and 1.14 (inactive) in assay [6].

Turning to `CN1C(=O)[C@@]2(Cc3ccccc3)N=C(c3ccc(OCCCO)cc3)O[C@H]2c2ccccc21`, the composite z-score was 1.56 in assay [1]; 2.94 in [5]; 0.109 in assay [7]; 0.955 in assay [8]; 1 in assay [9]; -0.0982 in assay [10]. For the same compound, the z-score was -1.28 (inactive) in assay [2], -4.11 (inactive) in [3], 0.843 (inactive) in [4] and 0.291 (inactive) in [6].

As for `C=C[C@@H](C)[C@@H](OC(=O)Nc1ccc(SC)cc1)c1ccc(OCCO)cc1`, the composite z-score in assay [1] is 1.19; in [5], 1.92; in assay [7], -0.106; in [8] it was 0.172; in assay [9], 0.194; in [10], 0.0348. Besides, the z-score in assay [2] is 0.222 (inactive); in assay [3], -1.58 (inactive); in assay [4], -0.31 (inactive); in assay [6], 1.41 (inactive).

For `COC(=O)C(CC#Cc1ccc2c(c1)[C@]1(C(=O)N2)[C@H](c2ccc(O)cc2)N2[C@H](c3ccccc3)[C@H](c3ccccc3)OC(=O)[C@H]2[C@@H]1C(=O)N1CCCCCCC1)C(=O)OC`, the composite z-score came to 1.53 in assay [1]; 4.02 in assay [5]; 1.5 in [7]; 1.91 in assay [8]; 1.14 in assay [9]; 0.804 in assay [10]. Besides, the z-score was -1.87 (inactive) in assay [2], -1.29 (inactive) in assay [3], -0.939 (inactive) in [4] and 0.88 (inactive) in assay [6].

Regarding `COCCOC(=O)N1C(=O)[C@@]2(c3cc(C#CC4(O)CCCCCC4)ccc31)[C@H](c1ccc(OCCO)cc1)N1[C@H](c3ccccc3)[C@H](c3ccccc3)OC(=O)[C@H]1[C@@H]2C(=O)Nc1nc2ccccc2s1`, the composite z-score in assay [1] was 1.54; in [5], 1.57; in assay [7], 0.225; in [8], 1.42; in assay [9], 1.05; in assay [10], 0.219. In addition, the z-score in assay [2] was 1.76 (inactive); in assay [3], 1.05 (inactive); in assay [4], 2.93 (inactive); in assay [6] it was 0.11 (inactive).

In the case of `C=CCC(OC(C)=O)[C@@H]1[C@@H](N(Cc2ccc(-c3cccc(C(F)(F)F)c3)o2)C(=O)Cc2ccc(OC)cc2)c2cc(OCCCO)ccc2N1C(=O)Cc1ccc2ccccc2c1` (stereo not given in full), the composite z-score was 0.466 in assay [1]; 0.958 in assay [5]; -0.0654 in assay [7]; -0.621 in assay [8]; -0.246 in assay [9]; -0.217 in [10]. For the same compound, the z-score in assay [2] was 0.807 (inactive); in [3], 0.243 (inactive); in assay [4], -0.386 (inactive); in assay [6] it was -0.406 (inactive).

As for `C=CCC(OC(C)=O)[C@@H]1[C@@H](N(Cc2ccc(-c3cccc(C(F)(F)F)c3)o2)C(=O)c2cccc3ccccc23)c2cc(OCCCO)ccc2N1C(=O)Cc1ccc(OC)cc1` (stereo not given in full), the composite z-score in [1] is 0.224; in assay [5], 0.648; in [7] it was 0.0054; in assay [8], 0.266; in [9], 0.263; in [10], -0.133. In addition, the z-score was 0.504 (inactive) in assay [2], -0.117 (inactive) in assay [3], -0.296 (inactive) in assay [4] and 0.776 (inactive) in assay [6].
